Rows were chosen to be rich in hits. Some 4% of all compounds tested hit in one or more screens of this group.
RecA intein inh = Mtb RecA intein splicing inhibitors, primary screen, biochemical, fluorescence, HTS; cell-free RecA intein splicing; Protein RecA (Mycobacterium tuberculosis (strain ATCC 25618 / H37Rv)), P9WHJ3; 290,000 compounds, 0.75% hits; inhibition, % (concentration not given with the values); AID 2221, 2009; in the data active = inhibition above about 30%;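 also: 0% = vehicle wells and 100% = reference inhibitor control wells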
Rv3671c protease = Rv3671c serine protease inhibitors, primary screen, biochemical, fluorescence polarization, M. tuberculosis H37Rv; P9WHR9; inhibition, % at 5.96 µM; 320,000 compounds, 0.048% hits; in the data active = inhibition above about 38%;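 also: extracellular domain of Rv3671c used as enzyme; 0% = enzyme with DMSO and 100% = no enzyme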
Mtb UGM inh = M. tuberculosis UGM enzyme inhibitors, primary screen, biochemical, fluorescence polarization, single point; UDP-galactopyranose mutase (Mycobacterium tuberculosis (strain ATCC 25618 / H37Rv)), …; purified UGM, fluorescence polarization probe displacement; inhibition, % at 10 µM; 320,000 compounds, 0.06% hits; in the data active = inhibition above about 10%, passing the limit was not always enough
Target sequence (P9WIQ1 whole entry, looked up): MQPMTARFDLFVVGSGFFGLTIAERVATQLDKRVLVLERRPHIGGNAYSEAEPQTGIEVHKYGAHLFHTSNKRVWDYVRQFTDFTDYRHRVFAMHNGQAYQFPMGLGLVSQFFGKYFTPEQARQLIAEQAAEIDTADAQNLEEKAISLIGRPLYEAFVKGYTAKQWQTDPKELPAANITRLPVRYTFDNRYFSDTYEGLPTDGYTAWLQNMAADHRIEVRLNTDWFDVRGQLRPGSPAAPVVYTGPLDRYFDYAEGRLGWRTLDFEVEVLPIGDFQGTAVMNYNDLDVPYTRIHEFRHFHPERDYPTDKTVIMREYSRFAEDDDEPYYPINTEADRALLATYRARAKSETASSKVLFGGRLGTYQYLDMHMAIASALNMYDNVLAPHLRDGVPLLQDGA
GDH-TPI counter = GDH-TPI coupling enzyme inhibitors, primary screen, artefact control for M. tuberculosis FBA inhibitor project, biochemical, absorbance, full deck. GDH-TPI coupled enzyme counterscreen, NADH absorbance. inhibition, % at 4.8 µM. 360,000 compounds, 1.2% hits; in the data active = inhibition above about 30%;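 also: 0% = DMSO wells and 100% = wells lacking the enzyme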
Mtb bLac sens = beta-lactam sensitization of Mtb H37Rv, H37Rv; M. tuberculosis H37Rv growth with meropenem, percent inhibition; inhibition, % at 25 µM; 330,000 compounds, 0.27% hits; AID 434955, 2010; call rule not given here;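 also: growth measured after seven days incubation then overnight dye step; 0% = bacteria only wells and 100% = bacteria with antibiotic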
Mtb FBA inh = Mtb FBA enzyme inhibitors, primary screen, biochemical, fluorescence, strain H37Rv. Fructose-bisphosphate aldolase (Mycobacterium tuberculosis (strain ATCC 25618 / H37Rv)), …. purified M. tuberculosis FBA, fluorescence read-out. inhibition, % at 1 µM. 360,000 compounds, 2.3% hits. AID 588726, 2011; in the data active = inhibition above about 27%;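 also: 0% = vehicle and 100% = reference inhibitor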
Numbers without * were called inactive; ? = inconclusive; . = not tested or not shown; + = active, no number.

SMILES	RecA intein inh	Rv3671c protease	Mtb UGM inh	GDH-TPI counter	Mtb bLac sens	Mtb FBA inh
C=CCOc1ccc(/C=C2\SC(N3CCCCC3)=NC2=O)cc1	4	1	-1	38*	4	1
CSc1nc2n(n1)C(c1cccs1)C1=C(CCCC1=O)N2 (stereo unspecified)	0	0	.	4	2	11
Cc1cccn2c(=O)nc(SCC(=O)NC3CCCC3)nc12	0	-1	0	16	-10	2
Cc1ccc(/C=N/NC(=O)c2nnn(-c3nonc3N)c2-c2ccc3c(c2)OCO3)s1	0	4	2	47*	-3	0
COc1ccc([C@H]2C[C@@H](n3cc(C4CC4)nn3)[C@H](O)CN2CC2CCCCC2)cc1	.	.	.	5	.	0
O=C(O)CC1CCC1CC(=O)O (stereo unspecified)	.	.	.	14	.	4
COc1cc2sc(-c3ccc(S(C)(=O)=O)cc3)c(-c3ccc4c(c3)OCO4)c2cc1OC	.	3	-3	16	-3	32*
Cc1cc(/C=C2/NC(=O)NC2=O)c(C)n1-c1ccc(N2CCOCC2)cc1	-16	4	0	34*	6	2
CC1CN(S(=O)(=O)c2ccc(C(=O)N(C)C3CCCCC3)cc2)CC(C)O1 (stereo unspecified)	.	-2	-7	3	-5	1
COc1ccc(Nc2cc3n(c(=O)n2)CCc2cc(OC)c(OC)cc2-3)c(C)c1	-1	0	-1	33*	?	2
COc1ccc(/C=C/C(=O)N/C(=C\c2ccco2)C(=O)NCCc2nc3ccccc3[nH]2)cc1	6	3	-2	34*	6	-3
Cc1cc(C)c([N+](=O)[O-])cc1-c1ccc(/C=N/c2c(-c3ccco3)nc3ccccn23)o1	5	8	4	33*	3	1
Oc1cc2ccccc2cc1-c1n[nH]c(=S)o1	-4	-1	2	18	-2	6
Cc1nnsc1C(=O)N1CCCC(N2CCN(c3ccc(F)cc3)CC2)C1 (stereo unspecified)	-2	0	-3	-3	-19	-1
CCCCn1c(N)c(N(CCOC)C(=O)CC(NC(=O)c2ccccc2Cl)c2ccccc2)c(=O)[nH]c1=O (stereo unspecified)	.	.	.	2	.	0
Cc1c(C)c2c(OCC(=O)O)cc3c(c2oc1=O)CCC(C)(C)O3	-5	-2	1	9	-6	+
Cc1ccc(C2c3c(oc4ccc(Cl)cc4c3=O)C(=O)N2CCCN2CCOCC2)o1 (stereo unspecified)	36*	1	2	.	-2	.
COc1ccc(-c2csc(C(NC(C)=O)c3cccc(F)c3)n2)cc1 (stereo unspecified)	.	.	.	11	.	2
COC(=O)[C@]1(Cc2ccccc2)N[C@H](c2ccc(-c3cc(C(C)=O)cs3)cc2)[C@@H]2C(=O)N(C)C(=O)[C@@H]21	-4	4	-1	34*	15	8
C=CCc1c(O)c(CC)cc2c(C)cc(=O)oc12	-100	4	0	11	0	+
Cc1cc(C(=O)N/N=C/c2ccc3c(c2)OCO3)c(C)o1	-1	10	-2	19	1	0
Cc1cccc(NC(=O)Cn2cnc(S(=O)(=O)N3CCCC3)c2)c1C	-1	-5	0	6	3	1
Cc1nn(C)c(C)c1/C=C(\C#N)S(=O)(=O)c1ccc(F)cc1	.	.	.	33*	.	2
COc1ccc(/C=N/NC(=O)c2[nH]c(C)c(C(=O)N/N=C/c3ccc(OC)cc3)c2C)cc1	-5	-3	.	100*	-2	-3
C[C@@H]1CCCCO[C@@H](CN(C)C(=O)c2ccncc2)[C@@H](C)CN([C@H](C)CO)C(=O)c2cc(NC(=O)Cc3ccccc3)ccc2O1	.	.	.	-4	.	-1
SMILES	RecA intein inh	Rv3671c protease	Mtb UGM inh	GDH-TPI counter	Mtb bLac sens	Mtb FBA inh
NC(=S)N/N=C/c1ncc(C(F)(F)F)cc1Cl	-1	12	0	46*	98	2
CCOC(=O)C1(C)CCN1C(=O)c1cccc(C(F)(F)F)c1 (stereo unspecified)	.	.	.	6	.	3
CC(C)c1ccc(/C=N/Nc2ccc(C(=O)O)cc2)cc1	-1	3	4	31*	12	-1
COc1ccc(C2Nc3cc(OC)ccc3-n3cccc32)cc1 (stereo unspecified)	-47	-2	3	34*	48	9
CN1CC=C2C(C#N)=C(N)C(C#N)(C#N)C(CCc3ccccc3)C2C1 (stereo unspecified)	-22	-7	2	0	-7	39*
c1cncc(-c2nnc(-c3ccco3)o2)c1	0	6	-1	-2	-2	114*
COc1cccc(N=Cc2c(O)n(-c3cccc(C)n3)c(=O)c3ccccc23)c1	0	2	-1	4	0	4
COC(=O)c1cccc(NS(=O)(=O)c2ccc(OC)c(C(=O)N3CCOCC3)c2)c1C	3	-5	-1	-2	2	1
CC(C)(C)NC(=O)CSc1nc(-c2ccccc2)c(-c2ccccc2)[nH]1	-2	6	2	8	?	7
O=C(CN1C(=O)S/C(=C\c2cccs2)C1=O)Nc1ccc(O)cc1C(=O)O	4	-4	2	44*	-1	11
CCC[N+](CC#CCO)(CC#Cc1ccccc1)CCC	1	2	0	3	0	146*
O=C(COC(=O)c1cc(Cl)ccc1O)NCCC1=CCCCC1	0	2	3	7	8	0
O=C(N/N=C/C(Br)=C/c1ccccc1)c1ccccc1F	2	-9	1	32*	86	-6
CCN(CC)C(=O)COc1ccc(-c2nnc(Nc3ccc(OC)c(C(=O)NC)c3)c3ccccc23)cc1	10	8	3	46*	.	0
CC(C)C(=O)Nc1ccccc1-c1nc2ccccc2[nH]c1=O	1	8	-2	-1	0	0
Cc1ccc(/C=N/NC(=O)Cc2ccc(O)cc2)s1	2	-1	2	8	2	2
O=C(CCC(=O)N/N=C/c1c[nH]c2ccccc12)NCc1ccccc1	2	-3	0	13	10	2
CN(C)/C=C/C(=O)c1ccc(F)cc1F	4	-2	2	21	-4	-1
N#CC(C#N)=NNc1ccc(S(=O)(=O)N2CCCC2)cc1	30*	10	-1	14	-1	-3
Cc1ccc(NC(=O)c2cc([N+](=O)[O-])ccc2N2CCOCC2)cc1S(=O)(=O)N(C)C	0	0	0	42*	3	-1

Screening results as filed in PubChem BioAssay.
